This passage reports composite z-score and z-score results from PubChem BioAssay.

Calls of active or inactive are those of the source. Unless noted, the rule behind the calls is not given here.

Experiment [1] deals with XIP peptide (Xip251-270) binding. Kind of experiment: XIP fragment 251-270 binding compounds – biochemical, small-molecule microarray, fluorescence 635/667 nm, 0.1 µg/mL protein, primary screen (AID 1182). Conditions: fluorescent protein binding, 635 nm, higher = more signal, called active from +8 up or from −8 down.
Experiment [2] deals with XIP peptide (Xip251-270). Briefly: compounds binding XIP fragment 251-270 – biochemical, small-molecule microarray, fluorescence 635/667 nm, 0.5 µg/mL protein, primary screen (AID 1183). Conditions: fluorescence 635 nm, higher = more signal.
A short description of experiment [3]: blood-stage malaria parasite viability loss – strain 3D7, DAPI fluorescence, 100 nL, primary screen (AID 1184).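 Note: parasites grown inside human red blood cells in medium with human serum.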 Conditions: P. falciparum 3D7 growth, 3 d, higher = more signal.
Experiment [4] has as its target Homeobox protein Hox-A13 (Mus musculus) (UniProt Q62424). Kind of experiment: disruptors of Hoxa13 oligonucleotide interaction – biochemical, fluorescence polarization, labeled oligonucleotide, primary screen (AID 1185). Conditions: Hoxa13:DNA binding, 15 min, higher = more signal, called active from +8 up or from −8 down. In general terms: In fluorescence polarisation assays a small probe gives low polarisation when free and higher when bound to something large.

Experiment [5] can be described thus: blockers of DNA damage checkpoint Chk1 activation – imaging, HeLa, hydroxyurea, phospho-Chk1 antibody, percent positive cells, primary screen (AID 1186). Conditions: hydroxyurea-induced phospho-Chk1 immunofluorescence imaging, higher = more signal.
Experiment [6] is described as follows: blockers of DNA damage checkpoint Chk1 activation – imaging, HeLa, hydroxyurea, phospho-Chk1 nuclear intensity, primary screen (AID 1187). As to conditions: hydroxyurea-induced phospho-Chk1 immunofluorescence imaging, higher = more signal.

Homeobox protein Hox-A13 (Mus musculus), sequence (Q62424 whole entry, looked up): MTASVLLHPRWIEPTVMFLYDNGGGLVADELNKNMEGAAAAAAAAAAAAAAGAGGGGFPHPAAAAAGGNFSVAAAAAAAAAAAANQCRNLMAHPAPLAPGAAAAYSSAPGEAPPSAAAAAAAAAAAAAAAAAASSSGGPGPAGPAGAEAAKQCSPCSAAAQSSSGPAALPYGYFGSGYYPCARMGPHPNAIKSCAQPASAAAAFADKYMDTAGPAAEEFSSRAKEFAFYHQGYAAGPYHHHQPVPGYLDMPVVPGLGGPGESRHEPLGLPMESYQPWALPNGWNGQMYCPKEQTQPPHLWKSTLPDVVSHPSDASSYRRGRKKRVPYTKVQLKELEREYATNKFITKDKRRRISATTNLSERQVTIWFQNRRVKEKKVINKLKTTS

Take `COc1ccc([Si](C)(C)[C@@H]2[C@@H](CCO)O[C@]3(C(=O)N(Cc4ccc(N5C(=O)c6cccc7cccc5c67)cc4)c4ccccc43)[C@H]2C)cc1`: the results for the composite z-score in experiment [1] and in experiment [2] were 0.476 (inactive) and 0.596, respectively. Besides, the z-score was -2.68 in experiment [3], -0.946 (inactive) in experiment [4], -0.903 (inactive) in experiment [5] and -0.198 (inactive) in experiment [6].

Turning to `O=C1C2C=CC(C(O)C3CC=CCC3)N(n3cnnc3)C2C(=O)N1Cc1ccccc1` (stereo unspecified), the composite z-score in experiment [1] was 0.887 (inactive); in experiment [2], -0.0517. The z-score in experiment [3] is 0.017; in experiment [4], -3.36 (inactive); in experiment [5] it was 0.518 (inactive); in experiment [6], -0.603 (inactive).

For `C[N+](C)(C)CCCC[C@@H]1NC(=O)[C@@H]2C[C@H](C(=O)NCCCCCCNC(=O)CS)[C@H](c3cccc(OCCO)c3)N2C1=O`, the composite z-score in experiment [1] is 0.339 (inactive); in experiment [2] it was 0.623. Also, the z-score in experiment [3] was -0.198; in experiment [4] it was -3.62 (inactive); in experiment [5] it was -0.38 (inactive); in experiment [6], -0.386 (inactive).

As to `CCCNC(=O)[C@@]1(C)c2ccccc2C(=O)N(Cc2cc(C(F)(F)F)cc(C(F)(F)F)c2)[C@H]1c1ccc(CO)cc1`, the composite z-score in experiment [1] was 0.977 (inactive); in experiment [2], 0.665. Moreover, the z-score is -1.63 in experiment [3], -4.26 (inactive) in experiment [4], -0.0596 (inactive) in experiment [5] and -0.0865 (inactive) in experiment [6].

Regarding `COc1ccc([Si](C)(C)[C@@H]2[C@@H](CCO)O[C@]3(C(=O)N(Cc4cccc(N(C=O)c5ccccc5)c4)c4ccccc43)[C@H]2C)cc1`, the composite z-score in experiment [1] is 1.31 (inactive); in experiment [2], 0.675. Also, the z-score was -2.51 in experiment [3], -0.551 (inactive) in experiment [4], -0.79 (inactive) in experiment [5] and -0.438 (inactive) in experiment [6].

In the case of `C=CCN1C(=O)[C@]2(Cc3ccccc31)N=C(c1ccc(OCCCO)cc1)O[C@@H]2c1ccccc1`, the composite z-score in experiment [1] is 0.526 (inactive); in experiment [2], 0.791. Besides, the z-score was -2.07 in experiment [3], -4.97 (inactive) in experiment [4], -0.149 (inactive) in experiment [5] and 0.0449 (inactive) in experiment [6].

As to `Cc1cccc(/C=C/C=O)c1`, the composite z-score is 0.43 (inactive) in experiment [1] and 0.838 in experiment [2]. Further, the z-score in experiment [3] was 0.787; in experiment [4], -1.05 (inactive); in experiment [5] it was 0.381 (inactive); in experiment [6], 0.412 (inactive).

For `COc1ccc(C#Cc2ccc3c(c2)[C@]2(C(=O)N3)[C@H](C(=O)N3CCN(c4ncccn4)CC3)[C@H]3C(=O)O[C@H](c4ccccc4)[C@H](c4ccccc4)N3[C@@H]2c2ccc(O)cc2)cc1`, the composite z-score was -0.219 (inactive) in experiment [1] and 0.734 in experiment [2]. The z-score is -1.08 in experiment [3], -0.983 (inactive) in experiment [4], -0.247 (inactive) in experiment [5] and -0.298 (inactive) in experiment [6].

As to `C=CCN1C(=O)[C@@]2(O[C@@H](CCO)[C@H]([Si](C)(C)c3ccc(OC)cc3)[C@H]2C)c2cc(NC(C)=O)ccc21`, the composite z-score in experiment [1] was 0.149 (inactive); in experiment [2], 0.258. In addition, the z-score in experiment [3] is -2.74; in experiment [4] it was -6.52 (inactive); in experiment [5] it was -0.0604 (inactive); in experiment [6], 0.348 (inactive).

Regarding `CC1(C)C(=O)C(c2ccccc2)=C2CN3C(=O)N(CCc4ccccc4)C(=O)C3(Cc3ccccc3)C=C21` (stereo unspecified), the figures for the composite z-score in experiment [1] and in experiment [2] were 1.7 (inactive) and -0.119, respectively. Moreover, the z-score in experiment [3] is -1.34; in experiment [4], -0.335 (inactive); in experiment [5], -0.0628 (inactive); in experiment [6], 0.121 (inactive).

For the molecule `CCN(CC)c1ccc(N2CC=CC34O[C@@H]5/C=C\CCC(C)OC(=O)C5[C@H]3C(=O)N(CCCCCCO)[C@@H]4C2=O)cc1` (stereo partly specified), the figures for the composite z-score in experiment [1] and in experiment [2] were 0.76 (inactive) and -0.0479, respectively. For the same molecule, the z-score in experiment [3] was 0.816; in experiment [4], -5.99 (inactive); in experiment [5], -0.632 (inactive); in experiment [6], -0.767 (inactive).

`O=C1OCCC/C=C\[C@H]2OC34C=CCN(CCN5CCOCC5)C(=O)[C@H]3N(CCO)C(=O)[C@@H]4C12` (stereo partly specified): the composite z-score was 0.489 (inactive) in experiment [1] and -0.979 in experiment [2]. For the same molecule, the z-score in experiment [3] was -1.22; in experiment [4] it was -5.83 (inactive); in experiment [5] it was -0.225 (inactive); in experiment [6] it was 0.264 (inactive).

Take `CN(C)CCCCCCNC(=O)[C@@H]1C[C@@H]2C(=O)NCC(=O)N2[C@@H]1c1cccc(OCCO)c1`: the composite z-score in experiment [1] is 0.096 (inactive); in experiment [2] it was 0.851. Besides, the z-score is 0.331 in experiment [3], -2.07 (inactive) in experiment [4], 0.491 (inactive) in experiment [5] and 0.797 (inactive) in experiment [6].

Consider `O=C1C2C=CC(C(O)c3ccc(-c4ccccc4)s3)N(Nc3ccccc3F)C2C(=O)N1c1ccccc1` (stereo unspecified), for which the composite z-score in experiment [1] was 0.251 (inactive); in experiment [2], 0.734. In addition, the z-score is -0.531 in experiment [3], 0.151 (inactive) in experiment [4], 0.184 (inactive) in experiment [5] and 0.414 (inactive) in experiment [6].

Take `CCCC[C@@H]1C[C@H]1[C@@H](NC(=O)c1ccco1)c1ccccc1`: the composite z-score was -0.153 (inactive) in experiment [1] and -0.041 in experiment [2]. In addition, the z-score in experiment [3] was -1.46; in experiment [4], -2.46 (inactive); in experiment [5], 0.243 (inactive); in experiment [6] it was 0.428 (inactive).

In the case of `COCCCNC(=O)[C@@]1(Sc2ccc(C)cc2)CC(=O)N(Cc2ccccc2)[C@@H]1c1ccc(CO)cc1`, the figures for the composite z-score in experiment [1] and in experiment [2] were -0.496 (inactive) and 0.841, respectively. The z-score in experiment [3] was -0.471; in experiment [4], -2.81 (inactive); in experiment [5], -0.24 (inactive); in experiment [6], -0.283 (inactive).
